Screening results as filed in PubChem.
Sampled rows, rich in hits. Any-hit rate of the full collection: about 6.9%.
Vif-APOBEC3F blk = blocks the Vif interaction with APOBEC3F; 390,000 tested, 0.2% active; HeLa A3F-eYFP + Vif (tagged APOBEC3F with the HIV-1 protein that degrades it), YFP fluorescence increase; Potency, µM (titrated, usually from 46.1 µM), inactives show top-dose activity, negative = active; further: potency means the concentration at half of the fitted maximal effect; % of control where 0% means no effect; nearly all actives have a fitted effect of over 65% in size
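Fluorescence increase (Ex 488/Em 500-530) after overnight compound treatment at 37 deg C flags inhibition of Vif-driven A3F-eYFP loss in stable HeLa A3F-eYFP/Vif cells seeded overnight beforehand.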
Giardia killer = Giardia lamblia killing; Giardia lamblia trophozoite viability; activity change, % at 7.66 µM, hits read low; 340,000 tested, 0.15% active; AID 540267; in the data active means activity change below about -80%; inconclusive means between about -30% and that limit;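 further: parasites exposed to compound for two days anaerobically before the ATP read; on the % scale 0 is the no-effect control and ±100 the full control effect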
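Compounds were tested on trophozoites seeded at 100 cells/well and held 48 hrs at 37 deg C anaerobically. An ATP-based luminescent kit measured the remaining live cells.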
IL-1B inflam inh = inhibitors of inflammasome signaling (IL-1 beta secretion); AID 743279; 360,000 tested, 4.7% active; THP-1 LPS/ATP IL-1B secretion, AlphaLISA, 16 h; stronger effect = lower value; activity change, % at 57.5 µM; in the data active means activity change below about -50%; inconclusive means mostly about -30% to -49%; further: on the % scale 0 is the no-effect control and ±100 the full control effect
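THP-1 cells pretreated 1 hr with compounds (up to 57.5 uM final), then stimulated with LPS (250 ng/mL final) plus ATP (1.25 mM final); secreted IL-1B measured by AlphaLISA after 16 hr, decreased signal indicating inhibition.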
Vif-APOBEC3G blk = blocks the Vif interaction with human APOBEC3G | HeLa A3G-eYFP + Vif (tagged APOBEC3G with the HIV-1 protein that degrades it), YFP fluorescence, overnight | 410,000 tested, 0.076% active | Q9HC16 | Potency, µM (highest dose often 46.1 µM), for the others: top-dose activity, negative = active, most hits filed as inhibitors | AID 602310; further: potency means the concentration at half of the fitted maximal effect; on the % scale 0 is the no-effect control and ±100 the full control effect; nearly all actives have a fitted effect of over 60% in size
Target sequence (Q9HC16 whole entry, looked up): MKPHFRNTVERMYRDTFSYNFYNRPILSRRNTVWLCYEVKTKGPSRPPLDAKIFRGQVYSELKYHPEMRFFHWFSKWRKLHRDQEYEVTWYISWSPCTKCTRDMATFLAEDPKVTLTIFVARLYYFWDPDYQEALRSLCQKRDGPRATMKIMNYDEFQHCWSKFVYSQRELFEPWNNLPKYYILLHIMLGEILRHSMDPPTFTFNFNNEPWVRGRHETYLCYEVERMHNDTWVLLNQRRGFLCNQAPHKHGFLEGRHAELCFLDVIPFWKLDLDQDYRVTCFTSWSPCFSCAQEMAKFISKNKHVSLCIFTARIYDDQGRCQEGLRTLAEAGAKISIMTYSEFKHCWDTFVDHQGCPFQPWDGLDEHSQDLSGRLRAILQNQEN
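Read-out is eYFP fluorescence (Ex 488/Em 500-530) from Vif-expressing HeLa A3G-eYFP cells; more signal means A3G escaped Vif-mediated degradation. Cells plated overnight, compound pinned in, incubated overnight at 37 deg C.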
MCF10A rerep = induces DNA re-replication in MCF 10a normal breast cells; 350,000 tested, 2.9% active; MCF 10A DNA re-replication, Hoechst nuclear intensity, 48 h; Potency, µM (top dose mostly 46.1 µM), without a hit: at the highest dose activity, positive = re-replication, actives largely listed as activators; further: potency means the concentration at half of the fitted maximal effect; % of control where 0% means no effect; nearly all actives have a fitted effect of over 50% in size
SW480 rereplic = inducers of DNA re-replication in SW480 colon cancer cells. AID 624297. 340,000 tested, 1.8% active. Potency, µM (highest dose often 46.1 µM), for the others: at the highest dose re-replication activation, usual class: activators. SW480 DNA re-replication, Hoechst DNA content imaging, 48 h; further: potency means the concentration at half of the fitted maximal effect; % of control where 0% means no effect; nearly all actives have a fitted effect of over 55% in size
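250 cells/well; 23 nL cpd via pin tool; 48 hr, 37 C, 5% CO2; Hoechst 40 min; imager read of total nuclear intensity, ex 405/em 500-530 nm.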
* hit, by the source's call; ? = inconclusive; . = not tested or not shown; [ ] = dose if it differs, or a comment. Unless noted, the call rests on the fitted dose curve; in most records, active means well fitted curve in the direction sought with a large enough effect; inconclusive means small, poorly fitted or top-dose-only effect, or another doubt; inactive means no such curve, though single readings can be large; an effect the other way counts as inactive or inconclusive.

SMILES	Vif-APOBEC3F blk	Giardia killer	IL-1B inflam inh	Vif-APOBEC3G blk	MCF10A rerep	SW480 rereplic
Cc1ccc2nc(N(CCCN(C)C)C(=O)c3ccc(Br)s3)sc2c1	-1%	15	-79*	0%	0%	27%
COc1ccc(CN(C(=O)c2ccco2)c2ccc(C)c(C)c2)cc1	1%	20	23	?	10µM*	16µM*
CC(C)(C)n1ncc2c(=O)n(Cc3ccc([S+](=O)([O-])N4CCOCC4)cc3)cnc21	.	.	.	0%	.	.
COc1ccc2c(c1)c(C(C)=O)c(C)n2CCc1ccc(OC)c(OC)c1	1%	?	-4	1%	5%	-17%
O=[N+]([O-])c1ccc(CN2CCN(Cc3c[nH]c4ccccc34)CC2)cc1	0%	-18	-69*	-3%	9%	9%
CCOc1ccc(-c2cc(CCCC(=O)NCCc3cc(OC)c(OC)c(OC)c3)no2)cc1	-9%	.	.	4%	.	.
CCC(=O)NC(c1ccco1)c1cc(Cl)c2cccnc2c1O (configuration not stated)	?	0	157	-22%	?	2.6µM*
Cc1oc(-c2ccccc2)nc1CNC(=O)Nc1ccccc1	-3%	.	.	1%	.	.
Cc1cccc(-c2nnc(SCC(=O)N3c4ccccc4CCc4ccccc43)n2C)c1	-8%	-2	-56*	-1%	?	7%
O=C(Cn1sc2ccccc2c1=O)Nc1ccc(Cl)cc1	-2%	.	-105*	-12%	.	.
CN(C)CCNC(=O)c1cccc2ccc(-c3ccc(-c4ccccc4)cc3)nc12	-3%	-20	-57*	-5%	?	?
CCN(CC)CCN(C(=O)c1cc2ccccc2cc1OC)c1nc2ccc(F)cc2s1	-14%	-18	-59*	3%	12%	?
CC(C)SC1=NC(C)(C)C=C(/C=C/c2ccc(Cl)cc2Cl)N1	-9%	6	-113*	?	8.2µM*	?
COc1ccc(-c2cn3c(n2)sc2cc(C(=O)NCCc4ccc(OC)cc4OC)ccc23)cc1	0%	.	.	-7%	.	.
CS(=O)(=O)c1ccc(C(=O)OCc2nnc(-c3ccccc3)o2)cc1[N+](=O)[O-]	-4%	5	-70*	-29%	?	?
O=[N+]([O-])c1cccc(N=NN(CCO)c2cccc([N+](=O)[O-])c2)c1	-1%	?	4	-4%	1%	-13%
COc1ccc(NC(=O)COc2ccccc2C(=O)Nc2ccccc2)cc1	.	.	.	3%	.	.
CN(C)c1ccc(-c2c3ccccc3nc3ccccc23)cc1	.	.	.	-5%	.	.
C=C1C(=O)O[C@@]23[C@H]1CC[C@@H](C)[C@@H]2CC[C@@]1(C)O[C@@H]31	-4%	?	-111*	-8%	?	?
N=c1oc2cc(O)ccc2cc1C(=O)Nc1ccc(Cl)cc1	0%	4	-89*	-9%	1.6µM*	2.6µM*
CN(C)CCNC(=O)c1cc2sc3ccccc3c2s1	-20%	0	-71*	2%	-2%[9.22 µM]	0%
Cc1ccc2nc(SCC(=O)c3ccccc3)nc(=O)n2c1	2%	6	-20	1%	1%	1.8µM*
